Screening data deposited in PubChem by several laboratories.
Shown are actives, neighbours in structure and some others; about 2.4% of the full set was active somewhere.
STAT3 inh: reduces IL-6 driven STAT3 reporter signal; U3A cells, IL-6 STAT3-luciferase reporter, luminescence; host cell line lacks STAT1; inhibition, % at 5.5 µM; actives 0.89% (n = 190,000); AID 862;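 active = inhibition above the mean inhibition across all screened compounds plus 3 SD, cut at about 44% in these data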;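 note: 0% = DMSO only wells and 100% = 100 µM nifuroxazide control wells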
PPC-1+TRAIL kill: PPC-1 cancer cell killing with TRAIL present. PPC-1 cells + TRAIL, ATPLite viability luminescence. cell killing (% activity), % at 4 µM or 5 µM. actives 0.41% (n = 220,000);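 active = cell killing above 50% in the first pass at 4 µM, then a duplicate retest at 5 µM averaging 50% or more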;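 note: plate controls were cells with TRAIL plus DMSO for no effect and medium-only wells lacking cells for full effect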
HSP90 inh: inhibitors of HSP90 luciferase refolding in rabbit reticulocyte lysate. inhibition, % at 5.6 µM. actives 0.91% (n = 290,000). luciferase refolding luminescence, 3 h;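 active = inhibition above the screen-wide mean plus 3 SD, computed separately per campaign, cut at about 16% in these data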;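 note: 0% = DMSO wells and 100% = 60 µM geldanamycin wells; inhibitors lower the luminescence because luciferase stays unfolded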
HSF1 inh: HSF1 inhibition; NIH3T3-HGL HSE-luciferase, MG132-induced, luminescence 8 h; stronger effect = lower value; activity change, negative = inhibition, % at 7.5 µM (by protocol); actives 0.77% (n = 300,000); AID 2098;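 active = more than half of replicate wells show activity change below -50%, luminescence cut by over half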;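 note: luciferase reports HSF-1 transcriptional activity via heat shock element; 0% = median of DMSO wells and -100% = zero luminescence signal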
STAT1 blocker: STAT1 signaling inhibition; NIH 3T3 STAT1-luciferase reporter, IFN-gamma, luminescence; actives 0.35% (n = 200,000); inhibition, % at 5.5 µM;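 active = inhibition above a set limit, the mean inhibition across all tested compounds plus 3 SD, cut at about 34% in these data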;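 note: 0% = IFN-gamma with DMSO and 100% = IFN-gamma with 300 µM nifuroxazide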
TRAIL sens C8: caspase-8 TRAIL sensitization. actives 1% (n = 360,000). AID 624354. NB7+C8 cells + TRAIL, ATPlite viability luminescence. inhibition (viability loss, TRAIL sensitization), % at 10 µM;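 active = compounds causing at least 50% loss of cell viability in the single-dose screen, relative to plate controls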
PPC1 cytotox: PPC-1 cell cytotoxicity. shares compounds with PPC-1+TRAIL kill. PPC-1 viability, ATPlite luminescence, overnight. cytotoxicity, % at 5 µM. actives 50% (n = 1,200);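 active = reconfirmed compounds whose average cytotoxicity reaches 50% or more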;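 note: 0% = DMSO-treated cells and 100% = wells holding medium but no cells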
* marks the source's active call; other numbers are inactive results; . = no result given.

SMILES | STAT3 inh | PPC-1+TRAIL kill | HSP90 inh | HSF1 inh | STAT1 blocker | TRAIL sens C8 | PPC1 cytotox
Nc1c(Cl)cc(C(=O)NC2CC2)cc1Cl | . | . | . | . | . | -3 | .
CCOC(=O)C1(C)/C(=N/Nc2ccccc2)C(=O)C(=O)N1c1ccccc1 (stereo not given) | 2 | -9 | 1 | 2 | 3 | 2 | -1
O=C(NC(c1ccc(Cl)cc1)c1ccsc1)C1CCN(CCOc2ccc(Cl)cc2)CC1 (stereo not given) | . | . | . | . | . | 5 | .
CCOc1ccc(Nc2nc(N)nc(CCl)n2)cc1 | . | 95* | 10 | 7 | . | 92* | 93*
Cc1cc(/C=N/NC(N)=S)c(C)n1-c1ccc(Br)cc1 | -2 | 28 | 7 | -5 | -14 | -8 | .
CCc1cccc(OCC(=O)Nc2ccc(S(=O)(=O)Nc3ccccn3)cc2)c1 | 7 | 6 | -2 | . | -6 | -1 | 8
Cc1cccc2c(C(=O)O)cc(-c3cccnc3)nc12 | -1 | -14 | -1 | 7 | -5 | 2 | -3
Cc1cccc(/C=N/Nc2nncc3ccccc23)c1 | 84* | 77* | 9 | 19 | 52* | 79* | 77*
c1ccc(CSCc2cn3ccccc3n2)cc1 | 5 | -4 | 5 | 22 | -59 | 3 | -6
CCOc1ccc(NC(=O)c2ccc(N)cc2)cc1 | 2 | 21 | -7 | 3 | -6 | 46 | 22
C[C@H]1COC[C@@H](C/C=C/c2ccccc2)N1c1ccccc1 | . | . | . | . | . | 42 | .
CC(=O)c1sc(Nc2nc3ccc(F)cc3s2)nc1C | -2 | 34 | 2 | 55 | -39 | 35 | .
CCOC(=O)N1CCN(C(=O)C[C@@H]2C[C@@]3(C(=O)OCC)CCC=C3N(Cc3cccc4ccccc34)C2=O)CC1 | . | . | . | . | . | 2 | .
O=C(CN1CCN(C(=O)C2CCN(C(=O)/C=C/c3ccccc3)CC2)CC1)Nc1ccc(F)cc1 | . | . | . | . | . | 4 | .
CN(CC(=O)NCc1ccncc1)S(=O)(=O)c1ccc(Cl)cc1 | 3 | 28 | 0 | -2 | 6 | -3 | .
CCc1nc2ccc(C(=O)NCCCn3ccnc3)cn2c1N(C)Cc1nccs1 | . | . | . | . | . | 7 | .
O=C(c1cc(C2CCCCN2C(=O)CCCc2ccccc2)on1)N1CCOCC1 (stereo not given) | . | . | . | . | . | 4 | .
CC1(C(=O)NC2CCCC2)CCC(=O)N1CCOc1ccccc1 (stereo not given) | . | . | . | . | . | 2 | .
O=C(O)c1cc(N=Nc2c(O)ccc3ccccc23)cc(C(=O)O)c1 | -14 | 18 | -2 | . | -1 | 1 | .
COCCN1C(=O)c2ccc(C(=O)NCc3cccnc3)cc2C1=O | 6 | -1 | 1 | 6 | 2 | 4 | 12
CN(C)C=Nc1ccc([N+](=O)[O-])c2ccccc12 | . | . | . | . | . | -3 | .
CC(C)[C@@H](CO)NC(=O)c1ccc2c3n(nc2c1)-c1ccccc1CO3 | . | 71* | . | -29 | . | 71* | 69*
CC1(c2nnnn2Cc2ccccc2)CCC(=O)N1Cc1ccco1 (stereo not given) | . | . | . | . | . | -3 | .
CCN(CC)c1ccc(N=Cc2ccc(N(CC)CC)cc2O)cc1 | 11 | 13 | 6 | 7 | 4 | 18 | 6
CCC[C@@H](CNC)NC[C@H](Cc1ccccc1)NCCCCc1ccccc1 | . | . | -2 | -7 | . | 34 | .
SMILES | STAT3 inh | PPC-1+TRAIL kill | HSP90 inh | HSF1 inh | STAT1 blocker | TRAIL sens C8 | PPC1 cytotox
Cc1ccc(/C=N/Nc2nnc(Cl)c3ccccc23)cc1 | -4 | 78* | -3 | 34 | -34 | 86* | 78*
COc1ccc(N=CC2=C(O)c3ccccc3C2=O)c(OC)c1 | 99* | 82* | 33* | -73* | 74* | 92* | 85*
CC(C)(C)OC(=O)CC[C@@H](C(=O)NCCCCCCCCCCC(=O)N1CCN(C(=O)OC(C)(C)C)CC1)n1cc(CCCCCNC(=O)OC(C)(C)C)nn1 | . | . | . | . | . | 8 | .
CCCCC(=O)Nc1cc(OC)c(NC(=S)Nc2ccc(OC)cc2)cc1OC | . | . | . | . | . | 0 | .
Cc1csc(SCC(=O)Nc2sc3c(c2C#N)CCC3)n1 | -3 | 2 | -1 | 6 | -1 | 5 | .
CCCCCCN1C[C@H](n2cc(-c3ccc(F)cc3)nn2)[C@@H](O)C[C@@H]1c1ccc(C)cc1 | . | . | . | . | . | 1 | .
CCOC(=O)c1sc(-c2ccc(OC)cc2)cc1N | -2 | 17 | 0 | 17 | -62 | 6 | 9
CC(Sc1nnc(CN2CCCC2)n1Cc1ccccc1)C(=O)Nc1ccc(F)c(F)c1F (stereo not given) | . | . | . | . | . | 21 | .
Cc1ccc(CNC(=O)C2(C)Oc3ccccc3NC2=O)cc1 (stereo not given) | -3 | 1 | 4 | 1 | -3 | 2 | 4
O=C(/C=C/c1ccccc1)c1c[nH]c2ccccc12 | . | 61* | 0 | 54 | . | 58* | 66*
COCCNC(=O)C1(C)CCCN(Cc2ccc(Cl)c(Cl)c2)C1 (stereo not given) | . | . | . | . | . | -8 | .
CC1=C(C(=O)OCCOc2ccccc2)C(c2ccc(C)o2)C2=C(CC(C)(C)CC2=O)N1 (stereo not given) | 3 | 8 | 3 | 9 | 4 | -10 | .
COC(=O)C[C@H]1CC[C@H](NC(=O)Nc2ccccc2OC)[C@@H](CO)O1 | . | . | . | . | . | 6 | .
O=C(c1cc(-c2ccc(O)cc2)on1)N1CCCCCC1 | . | . | 12 | 54 | . | 10 | .
CCn1c(SCC(=O)Nc2ccccc2)nc2c(c1=O)SCC2 | . | . | . | . | . | -9 | .
COc1ccc(CNC(=O)c2c(C)oc3c2C(=O)c2ccccc2C3=O)cc1 | -2 | 59* | 3 | 12 | -12 | 94* | 57*
O=C(Cn1nc(C(F)F)cc1C1CC1)NCCC1=CCCCC1 | -3 | 44 | 2 | 1 | 6 | -5 | .
COc1cccc(-c2noc(-c3ccc4c(c3)OCO4)n2)c1 | 72* | 60* | -4 | 4 | 41* | 66* | 62*
CCOC(=O)Cc1csc(NC(=O)/C=C/c2ccc(OC)cc2)n1 | 36 | 56* | 0 | -2 | 11 | 72* | 56*
COCCNc1nc2c(c(=O)n(C)c(=O)n2C)n1Cc1cccc(C)c1 | 30 | 1 | -2 | -10 | 34 | -1 | .
c1ccc(NCCC2OCC3(CO2)COC(CCNc2ccccc2)OC3)cc1 (stereo not given) | . | . | . | . | . | -1 | .
CC1CCCN(c2ncnc3c2cnn3-c2ccccc2)C1 (stereo not given) | . | 78* | . | -61* | . | 86* | 78*
COc1ccc(NC(=O)c2cccc([N+](=O)[O-])c2)cc1 | 21 | 0 | 4 | 16 | -20 | -1 | .
CCOC(=O)C1=CCN(S(=O)(=O)c2ccc(C)cc2)C1c1ccc(CC)cc1 (stereo not given) | . | . | . | . | . | 0 | .
